This is an account of results in PubChem BioAssay (Tox21).

Assay [1] can be described thus: qHTS assay to identify small molecule antagonists of the estrogen related receptor (ERR) signaling pathway from Tox21 library - cell viability counter screen (AID 1224834). Also: nearly all actives have a fitted effect of over 30% in size. Also: potency is read from the fitted curve at half-maximal effect. The method in brief: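 ERR reporter cells, 2,000 per well, rested 6 h, then exposed to compound in DMSO for 17.5 hours at 37 C. Viability read as fluorescence after 30 min with CellTiter-Fluor.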

Assay [2] addresses Luciferin 4-monooxygenase (Photinus pyralis) (UniProt P08659). The experiment in a line: qHTS assay to identify small molecule inhibitors of firefly luciferase (AID 1224835). Also: nearly all actives have a fitted effect of over 25% in size. Also: potency is read from the fitted curve at half-maximal effect. As to activity change, negative = inhibition: series mostly up to about 120 µM. The method in brief: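 Inhibition of purified Photinus luciferase is measured by luminescence. Substrate levels (D-luciferin, ATP) sit at their KM values. Each compound is tested in a concentration series.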

The nature of assay [3]: qHTS assay to identify small molecule agonists of the constitutive androstane receptor (CAR) signaling pathway - cell viability counter screen (AID 1224836). Also: nearly all actives have a fitted effect of over 45% in size. Also: potency is read from the fitted curve at half-maximal effect. As to viability change, negative = cytotoxic: series mostly up to about 92 µM. The method in brief:
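HepG2 cells stably carrying hCAR and a CYP2B6-2.2kb reporter; 15-concentration compounds plus PK11195 (final 0.75 uM), 23 hr at 37 C/5% CO2. Viability read by CellTiter-Fluor fluorescence.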

The nature of assay [4]: qHTS assay to identify small molecule antagonists of the constitutive androstane receptor (CAR) signaling pathway - cell viability counter screen (AID 1224837). Also: nearly all actives have a fitted effect of over 45% in size. Also: potency is read from the fitted curve at half-maximal effect. As to activity change, negative = cytotoxicity: series mostly up to about 92 µM. In outline:
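HepG2 cells stably carrying hCAR and CYP2B6-2.2kb reporter, stimulated with 50 nM CITCO and compounds at 15 concentrations for 23 h at 37 C. Viability measured by CellTiter-Fluor fluorescence.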

Assay [5] addresses Nuclear receptor subfamily 1 group I member 3 (Homo sapiens) (UniProt Q14994). The experiment in a line: qHTS assay to identify small molecule antagonists of the constitutive androstane receptor (CAR) signaling pathway (AID 1224838). Also: nearly all actives have a fitted effect of over 40% in size. Also: potency is read from the fitted curve at half-maximal effect. The method in brief: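 HepG2 cells stably carrying hCAR and a CYP2B6-2.2kb luciferase reporter, seeded 4 hrs before compound (15 concentrations). Stimulated with 50 nM CITCO for 24 hr at 37 C. ONE-Glo luminescence read after 30 min at room temperature.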

Assay [6] has the same target. The experiment in a line: qHTS assay to identify small molecule agonists of the constitutive androstane receptor (CAR) signaling pathway (AID 1224839). Also: nearly all actives have a fitted effect of over 15% in size. Also: potency is read from the fitted curve at half-maximal effect. As to activation: series mostly up to about 92 µM. In outline:
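HepG2 cells stably co-transfected with hCAR and a CYP2B6-2.2kb luciferase reporter; compounds at 15 concentrations with 0.75 uM PK11195 present. After 24 hr at 37 C, luciferase read by ONE-Glo luminescence.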

Assay [7] is described as follows: qHTS assay to identify small molecule antagonists of the estrogen related receptor signaling pathway with the pleiotropic PPARgamma coactivator (PGC) from Tox21 10K library - cell viability counter screen (AID 1224840; active = well fitted cell-killing curve with a large enough effect in the repeat runs, not every such curve was filed as active; also: nearly all actives have a fitted effect of over 40% in size; also: potency is read from the fitted curve at half-maximal effect). The method in brief: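 PGC/ERR cells (2,000/well) plated 6 h, then compound-treated for 17.5 h at 37 C. Viability measured by CellTiter-Fluor fluorescence after 30 min at 37 C, multiplexed with the pathway assay.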

A short description of assay [8]: qHTS assay to identify small molecule antagonists of the estrogen related receptor signaling pathway with the pleiotropic PPARgamma coactivator (PGC) from Tox21 10K library (AID 1224841; call rule not given here; also: series mostly up to about 92 µM; actives are mostly falling curves and most rising ones were filed inactive; nearly all actives have a fitted effect of over 50% in size). The method in brief:
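PGC/ERR cell line, 2,000 cells/well, pre-incubated 6 hours at 37 C, then exposed to compounds for 18 hours at 37 C; luciferase read with One-Glo luminescence after 30 min at room temperature.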

The nature of assay [9]: qHTS assay to identify small molecule agonists of the estrogen related receptor signaling pathway with the pleiotropic PPARgamma coactivator (PGC) from Tox21 10K library (AID 1224842). Also: nearly all actives have a fitted effect of over 15% in size. In outline: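 Luminescence from One-Glo (30 min, room temperature) measured after PGC/ERR cells had 18 h at 37 C with pinned compound (23 nL in DMSO). Cells had been seeded at 2,000 per well and pre-incubated 6 h.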

In assay [10] the target is Thyrotropin receptor (Homo sapiens) (UniProt P16473). The experiment in a line: qHTS assay to identify small molecule agonists of the thyroid stimulating hormone receptor (TSHR) signaling pathway (AID 1224843; calls by dose curve; also: nearly all actives have a fitted effect of over 45% in size). In outline:
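Screening of the Tox21 10K collection used HEK293 cells engineered with TSHR at 800 cells per well. After a 30-min room-temperature compound exposure, HTRF cAMP reagents were added and fluorescence recorded 1 h later.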

SMILES strings stand for the structures. Records with an inconclusive call do not appear. Values without a mark were called inactive. Activity calls are given as the source filed them. Unless noted, calls follow the shape of the dose curve; as a rule, active = well fitted curve in the direction sought with a large enough effect in the repeat runs; inconclusive = weak or mixed curves; inactive = no such curve, though single readings can be large; an effect the other way counts as inactive or inconclusive.
% is scaled to controls: 0 for no effect and ±100 for the full control effect.

Sequence of Luciferin 4-monooxygenase (Photinus pyralis) (P08659 whole entry, looked up): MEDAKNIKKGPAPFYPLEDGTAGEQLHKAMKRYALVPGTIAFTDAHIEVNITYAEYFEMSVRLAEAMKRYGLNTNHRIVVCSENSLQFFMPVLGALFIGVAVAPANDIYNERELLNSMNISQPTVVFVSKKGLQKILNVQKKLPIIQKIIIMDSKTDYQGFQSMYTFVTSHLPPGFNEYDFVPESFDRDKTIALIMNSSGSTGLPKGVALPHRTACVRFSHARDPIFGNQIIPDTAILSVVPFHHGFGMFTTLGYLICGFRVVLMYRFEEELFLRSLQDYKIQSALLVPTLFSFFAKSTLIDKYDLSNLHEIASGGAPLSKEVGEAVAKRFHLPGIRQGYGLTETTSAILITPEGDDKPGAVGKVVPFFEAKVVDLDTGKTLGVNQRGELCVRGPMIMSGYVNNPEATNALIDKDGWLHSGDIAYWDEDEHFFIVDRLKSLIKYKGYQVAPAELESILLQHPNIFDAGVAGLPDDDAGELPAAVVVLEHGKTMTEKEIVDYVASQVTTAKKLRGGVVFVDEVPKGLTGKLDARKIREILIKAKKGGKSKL
Sequence of Thyrotropin receptor (Homo sapiens) (P16473 whole entry, looked up): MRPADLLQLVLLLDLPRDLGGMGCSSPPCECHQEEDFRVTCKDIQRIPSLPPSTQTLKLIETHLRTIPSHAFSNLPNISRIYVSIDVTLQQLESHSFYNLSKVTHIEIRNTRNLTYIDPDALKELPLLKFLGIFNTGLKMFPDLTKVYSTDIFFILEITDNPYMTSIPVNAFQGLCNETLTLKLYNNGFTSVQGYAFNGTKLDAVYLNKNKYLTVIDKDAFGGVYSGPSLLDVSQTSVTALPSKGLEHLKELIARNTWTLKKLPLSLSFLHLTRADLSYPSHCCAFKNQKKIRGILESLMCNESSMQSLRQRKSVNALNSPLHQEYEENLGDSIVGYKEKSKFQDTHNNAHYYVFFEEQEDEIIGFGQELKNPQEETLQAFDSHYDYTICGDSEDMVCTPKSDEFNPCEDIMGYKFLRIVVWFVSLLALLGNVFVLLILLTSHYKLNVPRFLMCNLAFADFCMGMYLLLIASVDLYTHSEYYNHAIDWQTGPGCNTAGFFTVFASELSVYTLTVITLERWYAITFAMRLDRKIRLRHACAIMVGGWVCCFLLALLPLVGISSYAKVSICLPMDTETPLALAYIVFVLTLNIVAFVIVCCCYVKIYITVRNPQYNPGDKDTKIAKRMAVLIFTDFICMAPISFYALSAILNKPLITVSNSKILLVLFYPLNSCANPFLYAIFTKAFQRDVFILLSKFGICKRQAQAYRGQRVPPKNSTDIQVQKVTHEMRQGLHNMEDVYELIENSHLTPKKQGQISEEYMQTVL
Sequence of Nuclear receptor subfamily 1 group I member 3 (Homo sapiens) (Q14994 whole entry, looked up): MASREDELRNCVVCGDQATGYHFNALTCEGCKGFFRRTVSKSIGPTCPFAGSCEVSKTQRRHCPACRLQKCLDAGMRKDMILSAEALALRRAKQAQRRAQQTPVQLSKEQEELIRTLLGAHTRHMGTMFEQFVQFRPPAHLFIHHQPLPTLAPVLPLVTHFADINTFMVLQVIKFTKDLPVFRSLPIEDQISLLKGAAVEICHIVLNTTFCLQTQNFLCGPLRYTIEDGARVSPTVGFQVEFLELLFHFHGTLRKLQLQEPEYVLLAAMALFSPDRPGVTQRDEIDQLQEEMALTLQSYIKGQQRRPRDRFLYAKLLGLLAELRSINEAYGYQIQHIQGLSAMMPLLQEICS

For the compound `CCCCCCCCCCCCN(C)C`, the Potency result in assay [1], in assay [2], in [3], in assay [4], in assay [5] and in assay [6] was “inactive” in each case. Also, the Potency result in assay [7], in [8], in assay [9] and in assay [10] was “inactive” each time.

Turning to `O=C(O)c1ccc(=O)[nH]c1`, the Potency entry in assay [1], in assay [2], in assay [3], in [4], in assay [5] and in [6] was “inactive” throughout. In addition, the Potency result in assay [7], in assay [8], in assay [9] and in [10] was “inactive” throughout.

`CC1(C)CC(=O)CC(C)(C)N1[O]`: the Potency entry in assay [1], in assay [2], in [3], in assay [4], in assay [5] and in assay [6] was “inactive” in each case. Moreover, the Potency result in assay [7], in [8], in assay [9] and in assay [10] was “inactive” in each case.

For `C=CCc1ccc(OC(=O)Cc2ccccc2)c(OC)c1`, the Potency entry in assay [1], in assay [3], in assay [4], in assay [5], in assay [6] and in assay [7] was “inactive” throughout. Further, in assay [2], the Potency is 25.2 µM (active).

On to `C[C@H](N)[C@H](O)c1ccc(O)c(O)c1`, for which the Potency result in [1], in assay [2], in assay [3], in assay [4], in assay [5] and in assay [6] was “inactive” each time. Also, the Potency result in assay [7], in assay [8] and in assay [9] was “inactive” throughout.

Turning to `CCCCC(CC)COC(=O)c1c(Br)c(Br)c(Br)c(Br)c1C(=O)OCC(CC)CCCC` (centres undefined), the Potency result in assay [1], in [2], in assay [3], in [4], in assay [5] and in assay [6] was “inactive” each time. In addition, the Potency result in assay [7] was “inactive”.

As for `O=C(Cl)OCCOCCOC(=O)Cl`, the Potency entry in assay [1], in [2], in assay [3], in assay [4], in assay [6] and in assay [7] was “inactive” throughout. Besides, the Potency entry in [8], in assay [9] and in [10] was “inactive” throughout. Besides, the Potency in assay [5] was 30.6 µM (active).

In the case of `CCOP(=S)(OCC)Oc1ccc(S(C)=O)cc1` (centres undefined), the Potency result in [1], in assay [2], in assay [3], in [4], in assay [5] and in assay [6] was “inactive” in each case. The Potency entry in [7], in [8], in assay [9] and in assay [10] was “inactive” throughout.

Consider `CC(C)(C#N)C(C)(C)C#N`, for which the Potency entry in assay [1], in assay [2], in [3], in assay [4], in [5] and in assay [6] was “inactive” in each case. Besides, the Potency entry in assay [7], in assay [8] and in [9] was “inactive” each time.

For `CCCCC1C(=O)NC(=O)N(C2CCCCC2)C1=O` (centres undefined), the Potency result in assay [1], in assay [2], in assay [3], in assay [4], in assay [5] and in assay [6] was “inactive” throughout. In addition, in assay [7], the Potency entry was “inactive”.

For `Clc1ccccc1`, the Potency result in [1], in assay [2], in assay [3], in [4], in [5] and in assay [6] was “inactive” each time. In addition, the Potency entry in assay [7], in assay [8], in assay [9] and in assay [10] was “inactive” in each case.

Consider `CC(C)CCCCCCCOC(=O)c1ccccc1C(=O)OCCCCCCCC(C)C`, for which the Potency entry in assay [1], in [2], in assay [3], in [4], in assay [5] and in assay [6] was “inactive” in each case. Also, the Potency entry in assay [7], in [8], in assay [9] and in assay [10] was “inactive” throughout.

Regarding `Nc1c(Br)cc(Br)c2c1C(=O)c1ccccc1C2=O`, the results for the viability change, negative = cytotoxic in [1], in [3] and in assay [7] were -5.59% [at 19 µM], -15% [at 19 µM] and -14.9% [at 19 µM], respectively. Also, in assay [2], the activity change, negative = inhibition was -3.13% [at 23.6 µM]. Further, the activity change, negative = cytotoxicity in [4] is -15.6% [at 19 µM]. For the same compound, the figures for the activity, negative = inhibition in assay [5] and in assay [8] were 102% [at 19 µM] and 5.52% [at 19 µM], respectively. The figures for the activation in assay [6], in assay [9] and in assay [10] were 7.31% [at 19 µM], 0.394% [at 19 µM] and -6.18% [at 19 µM], respectively.

Turning to `CCC1(CCC(C)C)C(=O)NC(=O)NC1=O`, the Potency result in assay [1], in assay [2], in assay [3], in [4], in [5] and in assay [6] was “inactive” each time. In assay [7], the Potency result is “inactive”.

On to `Cc1nnc(-c2ccccc2)c(=O)n1N`, for which the Potency entry in [1], in [2], in assay [3], in [4], in assay [5] and in [6] was “inactive” in each case. Further, the Potency entry in assay [7] and in [10] was “inactive” in each case.

For the compound `Cc1ccccc1`, the Potency entry in assay [1], in assay [2], in assay [3], in assay [4], in [5] and in assay [6] was “inactive” each time. Moreover, the Potency result in [7] and in assay [10] was “inactive” each time.

With `CNC(=O)Oc1cccc(N=CN(C)C)c1`, the Potency result in assay [1], in assay [2], in assay [3], in [4], in assay [5] and in assay [6] was “inactive” in each case. The Potency entry in assay [7] and in [10] was “inactive” throughout.

Take `Cc1ccc2c(C)cccc2c1`: the Potency entry in assay [1], in [2], in assay [3], in assay [4], in assay [5] and in [6] was “inactive” throughout. Further, the Potency result in [7] and in assay [10] was “inactive” in each case.

Turning to `CCOC(=O)C1OC1(C)c1ccccc1` (centres undefined), the Potency result in assay [1], in [2], in assay [3], in assay [4], in assay [5] and in assay [6] was “inactive” throughout. The Potency entry in assay [7] and in assay [10] was “inactive” throughout.

On to `CC(C)C1(C)N=C(c2ncccc2C(=O)O)NC1=O` (centres undefined), for which the Potency entry in [1], in [2], in assay [3], in assay [4], in [5] and in assay [6] was “inactive” throughout. Further, the Potency entry in assay [7] and in assay [10] was “inactive” each time.

Turning to `CN1C(=O)CN=C(c2ccccc2)c2cc([N+](=O)[O-])ccc21`, the Potency entry in assay [1], in assay [2], in [3], in assay [4], in assay [5] and in assay [6] was “inactive” throughout. For the same compound, the Potency entry in assay [7] and in assay [10] was “inactive” in each case.

Take `O=C(N/N=C/c1ccc([N+](=O)[O-])o1)c1cc([N+](=O)[O-])cc([N+](=O)[O-])c1O`: the Potency was 11.9 µM (active) in assay [1]; 21.9 µM (active) in assay [2]; 11.9 µM (active) in assay [3]; 10.6 µM (active) in assay [4]; 15 µM (active) in assay [6]; 11.9 µM (active) in assay [7]. The Potency result in [5] and in assay [10] was “inactive” throughout.

`O=C(O)c1cc(I)cc(I)c1I`: the Potency result in [1], in assay [2], in [3], in assay [4], in [5] and in assay [6] was “inactive” throughout. The Potency result in assay [7] and in assay [10] was “inactive” throughout.

Consider `CC(C)CCON=O`, for which the Potency result in [1], in assay [2], in assay [3], in assay [4], in assay [5] and in assay [6] was “inactive” in each case. The Potency result in assay [7] and in assay [10] was “inactive” each time.

On to `CCCCCCCCCCCCCCCl`, for which the Potency entry in [1], in assay [2], in assay [3], in [4], in [5] and in assay [6] was “inactive” throughout. The Potency entry in assay [7] and in assay [10] was “inactive” in each case.
